Targets with a hit are over-represented here; the source holds about 7,900 in all. About 0.6% of all pairs of compound and target were hits. Values without a mark were called inactive.

Chain of UniProt Q15642 (Q15642 whole entry, looked up): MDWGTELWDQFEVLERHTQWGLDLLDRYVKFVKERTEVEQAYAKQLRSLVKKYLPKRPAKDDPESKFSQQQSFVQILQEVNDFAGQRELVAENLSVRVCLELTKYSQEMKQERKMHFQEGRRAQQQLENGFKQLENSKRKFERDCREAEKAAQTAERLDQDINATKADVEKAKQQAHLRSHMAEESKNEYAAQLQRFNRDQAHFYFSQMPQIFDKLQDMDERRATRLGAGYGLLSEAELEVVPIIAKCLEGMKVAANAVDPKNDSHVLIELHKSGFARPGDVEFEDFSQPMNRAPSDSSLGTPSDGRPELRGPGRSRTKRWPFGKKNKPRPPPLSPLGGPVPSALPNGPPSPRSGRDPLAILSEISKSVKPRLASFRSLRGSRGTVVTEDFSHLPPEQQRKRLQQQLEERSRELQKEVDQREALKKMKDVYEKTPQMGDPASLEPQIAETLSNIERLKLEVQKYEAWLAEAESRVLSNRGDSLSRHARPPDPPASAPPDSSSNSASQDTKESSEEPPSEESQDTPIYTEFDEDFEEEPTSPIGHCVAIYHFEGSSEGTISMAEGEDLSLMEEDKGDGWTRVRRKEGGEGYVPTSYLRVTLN
Chain of UniProt O75717 (O75717 whole entry, looked up): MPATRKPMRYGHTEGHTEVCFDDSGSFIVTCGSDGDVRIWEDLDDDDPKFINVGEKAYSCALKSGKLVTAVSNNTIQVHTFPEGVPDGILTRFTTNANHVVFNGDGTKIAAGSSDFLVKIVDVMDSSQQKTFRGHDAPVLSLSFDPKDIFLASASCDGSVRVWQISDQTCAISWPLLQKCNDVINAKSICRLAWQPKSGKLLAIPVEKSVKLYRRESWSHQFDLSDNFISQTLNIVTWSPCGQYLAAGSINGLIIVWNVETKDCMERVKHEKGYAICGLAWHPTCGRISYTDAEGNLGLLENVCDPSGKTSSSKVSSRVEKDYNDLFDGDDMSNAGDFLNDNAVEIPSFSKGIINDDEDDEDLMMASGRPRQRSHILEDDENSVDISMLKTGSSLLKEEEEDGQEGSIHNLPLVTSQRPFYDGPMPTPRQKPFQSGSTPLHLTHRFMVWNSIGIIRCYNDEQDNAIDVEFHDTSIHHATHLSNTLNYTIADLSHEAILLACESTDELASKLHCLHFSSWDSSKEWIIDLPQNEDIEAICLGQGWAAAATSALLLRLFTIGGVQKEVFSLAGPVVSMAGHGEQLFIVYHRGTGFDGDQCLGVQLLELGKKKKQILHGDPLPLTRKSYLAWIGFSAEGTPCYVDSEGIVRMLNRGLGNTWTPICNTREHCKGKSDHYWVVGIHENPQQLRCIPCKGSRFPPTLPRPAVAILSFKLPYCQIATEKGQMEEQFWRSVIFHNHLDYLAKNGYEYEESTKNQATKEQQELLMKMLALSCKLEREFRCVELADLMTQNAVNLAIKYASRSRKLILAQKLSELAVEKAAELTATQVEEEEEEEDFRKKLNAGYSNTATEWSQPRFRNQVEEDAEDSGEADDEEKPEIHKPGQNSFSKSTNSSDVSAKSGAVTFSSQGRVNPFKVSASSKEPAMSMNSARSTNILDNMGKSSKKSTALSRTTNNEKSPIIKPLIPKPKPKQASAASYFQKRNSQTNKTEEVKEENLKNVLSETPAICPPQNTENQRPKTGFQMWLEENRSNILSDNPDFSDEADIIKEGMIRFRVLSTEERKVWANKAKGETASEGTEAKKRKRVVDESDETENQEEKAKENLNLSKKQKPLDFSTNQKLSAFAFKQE
Chain of UniProt Q9UK41 (Q9UK41 whole entry, looked up): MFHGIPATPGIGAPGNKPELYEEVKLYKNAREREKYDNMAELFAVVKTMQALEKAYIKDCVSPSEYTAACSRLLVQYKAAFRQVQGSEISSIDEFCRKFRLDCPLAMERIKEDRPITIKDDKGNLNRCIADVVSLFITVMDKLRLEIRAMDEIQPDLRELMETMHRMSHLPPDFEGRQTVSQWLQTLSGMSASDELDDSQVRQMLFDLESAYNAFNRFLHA
Chain of UniProt Q9NZ09 (Q9NZ09 whole entry, looked up): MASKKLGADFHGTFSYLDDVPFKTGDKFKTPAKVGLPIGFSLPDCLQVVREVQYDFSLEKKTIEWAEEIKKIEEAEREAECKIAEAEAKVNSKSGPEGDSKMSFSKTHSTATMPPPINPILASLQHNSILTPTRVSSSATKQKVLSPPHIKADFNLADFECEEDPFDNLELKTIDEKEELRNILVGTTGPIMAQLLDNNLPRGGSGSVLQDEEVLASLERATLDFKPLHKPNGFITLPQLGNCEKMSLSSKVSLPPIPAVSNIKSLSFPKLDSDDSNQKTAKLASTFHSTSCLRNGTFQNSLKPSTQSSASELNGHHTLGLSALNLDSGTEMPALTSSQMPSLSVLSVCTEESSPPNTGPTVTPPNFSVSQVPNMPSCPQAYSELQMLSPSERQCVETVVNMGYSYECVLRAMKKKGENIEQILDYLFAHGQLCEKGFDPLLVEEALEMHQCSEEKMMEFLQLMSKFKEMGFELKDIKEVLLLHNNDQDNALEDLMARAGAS
Chain of UniProt Q9H4A3 (Q9H4A3 whole entry, looked up): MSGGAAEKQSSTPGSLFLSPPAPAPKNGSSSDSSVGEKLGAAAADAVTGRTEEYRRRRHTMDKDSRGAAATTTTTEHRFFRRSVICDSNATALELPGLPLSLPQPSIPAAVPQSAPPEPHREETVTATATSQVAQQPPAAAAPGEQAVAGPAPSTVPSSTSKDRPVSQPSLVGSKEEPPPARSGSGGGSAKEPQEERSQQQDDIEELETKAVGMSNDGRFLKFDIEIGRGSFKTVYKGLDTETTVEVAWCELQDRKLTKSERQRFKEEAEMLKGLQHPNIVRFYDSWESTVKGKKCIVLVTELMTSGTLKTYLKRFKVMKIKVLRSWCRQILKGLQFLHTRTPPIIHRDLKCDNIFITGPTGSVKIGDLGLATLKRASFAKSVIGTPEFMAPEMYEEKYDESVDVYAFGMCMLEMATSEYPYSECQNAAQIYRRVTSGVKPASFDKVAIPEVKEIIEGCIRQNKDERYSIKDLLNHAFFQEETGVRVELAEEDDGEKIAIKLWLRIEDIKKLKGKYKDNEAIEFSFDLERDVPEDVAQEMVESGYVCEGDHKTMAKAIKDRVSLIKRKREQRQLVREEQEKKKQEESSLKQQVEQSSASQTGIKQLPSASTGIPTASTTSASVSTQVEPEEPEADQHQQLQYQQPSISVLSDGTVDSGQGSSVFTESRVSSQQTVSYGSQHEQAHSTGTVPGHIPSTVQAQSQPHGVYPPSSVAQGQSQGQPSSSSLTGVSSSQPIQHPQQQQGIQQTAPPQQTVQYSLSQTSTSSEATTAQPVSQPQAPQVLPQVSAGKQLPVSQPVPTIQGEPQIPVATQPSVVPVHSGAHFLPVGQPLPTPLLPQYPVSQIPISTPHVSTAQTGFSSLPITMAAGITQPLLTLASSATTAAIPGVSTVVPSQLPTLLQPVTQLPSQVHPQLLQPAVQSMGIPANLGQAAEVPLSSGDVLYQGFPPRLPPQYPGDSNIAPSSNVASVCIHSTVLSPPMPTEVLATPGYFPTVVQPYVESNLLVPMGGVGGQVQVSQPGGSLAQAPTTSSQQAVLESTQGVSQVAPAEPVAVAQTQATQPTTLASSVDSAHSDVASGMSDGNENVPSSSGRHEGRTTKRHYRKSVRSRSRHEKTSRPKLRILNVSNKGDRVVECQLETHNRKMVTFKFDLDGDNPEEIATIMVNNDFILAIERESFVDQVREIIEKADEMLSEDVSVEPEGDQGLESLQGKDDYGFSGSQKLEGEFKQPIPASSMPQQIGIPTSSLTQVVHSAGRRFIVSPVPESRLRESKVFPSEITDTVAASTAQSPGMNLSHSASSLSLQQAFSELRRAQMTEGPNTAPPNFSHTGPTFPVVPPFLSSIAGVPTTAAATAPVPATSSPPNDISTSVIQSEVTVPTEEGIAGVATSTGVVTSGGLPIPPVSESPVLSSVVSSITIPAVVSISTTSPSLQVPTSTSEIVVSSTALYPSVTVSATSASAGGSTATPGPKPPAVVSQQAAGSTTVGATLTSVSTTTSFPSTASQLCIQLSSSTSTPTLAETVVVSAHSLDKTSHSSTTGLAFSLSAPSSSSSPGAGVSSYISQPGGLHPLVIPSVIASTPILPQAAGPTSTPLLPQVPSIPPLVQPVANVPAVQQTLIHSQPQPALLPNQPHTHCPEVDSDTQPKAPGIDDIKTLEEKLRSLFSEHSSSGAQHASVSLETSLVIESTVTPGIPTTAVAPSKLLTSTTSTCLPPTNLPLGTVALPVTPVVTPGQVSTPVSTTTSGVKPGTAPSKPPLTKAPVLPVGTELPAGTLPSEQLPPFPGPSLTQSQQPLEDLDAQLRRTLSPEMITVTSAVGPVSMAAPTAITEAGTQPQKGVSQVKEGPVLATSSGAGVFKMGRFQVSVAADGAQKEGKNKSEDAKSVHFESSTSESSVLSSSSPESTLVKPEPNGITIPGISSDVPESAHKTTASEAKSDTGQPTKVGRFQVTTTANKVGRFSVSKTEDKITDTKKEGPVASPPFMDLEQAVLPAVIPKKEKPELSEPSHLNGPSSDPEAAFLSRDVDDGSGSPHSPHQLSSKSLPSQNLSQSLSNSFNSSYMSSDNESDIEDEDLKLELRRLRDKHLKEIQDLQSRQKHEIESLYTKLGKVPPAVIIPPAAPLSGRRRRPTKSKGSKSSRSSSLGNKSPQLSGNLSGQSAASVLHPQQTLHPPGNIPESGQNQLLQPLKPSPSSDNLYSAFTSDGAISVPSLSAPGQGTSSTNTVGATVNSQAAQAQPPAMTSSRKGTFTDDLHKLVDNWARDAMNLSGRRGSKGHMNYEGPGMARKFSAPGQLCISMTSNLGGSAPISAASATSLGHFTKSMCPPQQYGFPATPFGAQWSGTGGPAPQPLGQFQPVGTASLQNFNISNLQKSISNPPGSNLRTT
Chain of UniProt Q969T4 (Q969T4 whole entry, looked up): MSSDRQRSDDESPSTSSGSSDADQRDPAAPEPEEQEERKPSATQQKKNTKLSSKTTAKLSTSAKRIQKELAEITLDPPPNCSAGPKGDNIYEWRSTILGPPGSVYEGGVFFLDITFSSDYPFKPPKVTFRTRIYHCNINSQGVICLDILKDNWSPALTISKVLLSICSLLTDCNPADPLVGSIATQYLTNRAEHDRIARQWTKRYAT

Compound in one test: Cc1cc(SCc2sc(-c3ccc(C(F)(F)F)cc3)nc2C)ccc1OCC(=O)O
Description: log2 fold change, soluble protein after heating vs DMSO (PISA); higher = thermal stabilisation; K562 cells, 10 uM, 30 min; active = over 0.2 and 3.5 SD of the protein, either way, in both replicates (recomputed). A digest of the protocol:
(§1)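 K562 cells at 2×10^6 cells/mL were treated with 10 μM compound for 30 min. Aliquots were heated for 3 min across 48°C-58°C, pooled, and extracted in PBS with 0.5% NP-40 at 4°C; soluble protein was the supernatant after 21,000xg for 90 min. Soluble protein was quantified by TMTpro 16plex LC-MS/MS with channel sums equalised, and reported as log2 fold change in thermal stability against DMSO controls, with values from duplicates.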
On to TMEM214 (UniProt Q6NUQ4), for which the log2 fold change is 0.048.

On to WDR62 isoform 4 (UniProt O43379), for which the log2 fold change was -0.016.

Regarding VPS11 (UniProt Q9H270), the log2 fold change was 0.095.

Turning to WASHC2C, A0A096LPC5, the log2 fold change was -0.053.

As for WNK1 isoform 7 (UniProt Q9H4A3), the log2 fold change is -0.018.

VPS52 (UniProt Q8N1B4): the log2 fold change was -0.013.

In the case of TPM2 (UniProt P07951), the log2 fold change is -0.117.

Consider WASHC2A (UniProt Q641Q2), for which the log2 fold change is -0.047.

With TRAPPC11 (UniProt Q7Z392), the log2 fold change is 0.1.

For WDHD1 (UniProt O75717), the log2 fold change was 0.109.

Turning to TXNIP (UniProt Q9H3M7), the log2 fold change was 0.01.

With VPS41 (UniProt P49754), the log2 fold change was 0.046.

For TRIP10 (UniProt Q15642), the log2 fold change is 0.038.

With TRIP10 isoform 2 (UniProt Q15642), the log2 fold change is -0.089.

Take USP48 isoform 8 (UniProt Q86UV5): the log2 fold change is 0.212.

Turning to VPS8 (UniProt Q8N3P4), the log2 fold change is 0.083.

As for TOM1L1 (UniProt O75674), the log2 fold change was 0.011.

As to TMTC3 (UniProt Q6ZXV5), the log2 fold change was 0.038.

Take TPP1 (UniProt O14773): the log2 fold change is -0.016.

Regarding VPS28 (UniProt Q9UK41), the log2 fold change is 0.096.

Consider TMEM9 (UniProt Q9P0T7), for which the log2 fold change was 0.014.

Turning to TNPO3 (UniProt Q9Y5L0), the log2 fold change was 0.046.

For WAPL isoform 3 (UniProt Q7Z5K2), the log2 fold change is -0.006.

On to TMEM192 (UniProt Q8IY95), for which the log2 fold change is -0.022.

Turning to UHRF1BP1L (UniProt A0JNW5), the log2 fold change was -0.024.

On to TTI1 (UniProt O43156), for which the log2 fold change was 0.033.

As to USP34 (UniProt Q70CQ2), the log2 fold change was 0.118.

For the target UBE2E3 (UniProt Q969T4), the log2 fold change was 0.034.

In the case of VDAC1 (UniProt P21796), the log2 fold change is -0.031.

Take TRMT10A (UniProt Q8TBZ6): the log2 fold change is 0.016.

As to USP25 isoform 3 (UniProt Q9UHP3), the log2 fold change was 0.021.

Consider UBAP1 isoform 4 (UniProt Q9NZ09), for which the log2 fold change is 0.082.

With TMEM63B (UniProt Q5T3F8), the log2 fold change was 0.015.

With USP24 (UniProt Q9UPU5), the log2 fold change was -0.017.

WDR41 (UniProt Q9HAD4): the log2 fold change is -0.02.

In the case of TRAM1 (UniProt Q15629), the log2 fold change is 0.09.

Compound in a further test: Cc1ccc(-n2nc(C(C)(C)C)cc2NC(=O)Nc2ccc(OCCN3CCOCC3)c3ccccc23)cc1 [doramapimod]
The test is described as above. Summed up: as §1
As for TMEM214 (UniProt Q6NUQ4), the log2 fold change is -0.013.

Turning to WDR62 isoform 4 (UniProt O43379), the log2 fold change is -0.057.

For VPS11 (UniProt Q9H270), the log2 fold change is -0.029.

On to WASHC2C, A0A096LPC5, for which the log2 fold change is 0.02.

With WNK1 isoform 7 (UniProt Q9H4A3), the log2 fold change was 0.001.

Take VPS52 (UniProt Q8N1B4): the log2 fold change was 0.008.

In the case of TPM2 (UniProt P07951), the log2 fold change was 0.059.

For the target WASHC2A (UniProt Q641Q2), the log2 fold change is 0.062.

On to TRAPPC11 (UniProt Q7Z392), for which the log2 fold change is 0.028.

For WDHD1 (UniProt O75717), the log2 fold change is -0.093.

For the target TXNIP (UniProt Q9H3M7), the log2 fold change is 0.113.

Regarding VPS41 (UniProt P49754), the log2 fold change was 0.034.

Regarding TRIP10 (UniProt Q15642), the log2 fold change was -0.036.

TRIP10 isoform 2 (UniProt Q15642): the log2 fold change is -0.035.

Regarding USP48 isoform 8 (UniProt Q86UV5), the log2 fold change was -0.1.

As for VPS8 (UniProt Q8N3P4), the log2 fold change is 0.

TOM1L1 (UniProt O75674): the log2 fold change was -0.021.

TMTC3 (UniProt Q6ZXV5): the log2 fold change is 0.018.

Turning to TPP1 (UniProt O14773), the log2 fold change is 0.008.

For VPS28 (UniProt Q9UK41), the log2 fold change was 0.035.

Take TMEM9 (UniProt Q9P0T7): the log2 fold change is 0.048.

In the case of TNPO3 (UniProt Q9Y5L0), the log2 fold change was -0.046.

With WAPL isoform 3 (UniProt Q7Z5K2), the log2 fold change is 0.017.

For TMEM192 (UniProt Q8IY95), the log2 fold change is 0.024.

Turning to UHRF1BP1L (UniProt A0JNW5), the log2 fold change is 0.046.

For the target TTI1 (UniProt O43156), the log2 fold change is 0.059.

On to USP34 (UniProt Q70CQ2), for which the log2 fold change is -0.006.

UBE2E3 (UniProt Q969T4): the log2 fold change is 0.03.

For the target VDAC1 (UniProt P21796), the log2 fold change is -0.024.

On to TRMT10A (UniProt Q8TBZ6), for which the log2 fold change is -0.023.

Take USP25 isoform 3 (UniProt Q9UHP3): the log2 fold change is 0.007.

With UBAP1 isoform 4 (UniProt Q9NZ09), the log2 fold change was 0.044.

Consider TMEM63B (UniProt Q5T3F8), for which the log2 fold change was -0.047.

Regarding USP24 (UniProt Q9UPU5), the log2 fold change was -0.041.

For WDR41 (UniProt Q9HAD4), the log2 fold change was -0.042.

On to TRAM1 (UniProt Q15629), for which the log2 fold change was -0.119.

Source of the values: the supplement of paper PMC10849652.
